# Results as given in PubChem BioAssay AID651956 (Broad Institute, 2012).
# Measured potencies and affinities stand elsewhere. Records with an inconclusive call do not appear. A number with no mark means an inactive call.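 How the source made its calls: active means in every test run, a fitted half-maximal concentration for signal decrease at or below twice the highest tested concentration; inconclusive means runs disagree, flat 30 to 70% decrease, or poor fit; inactive means the rest.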
# Experiment: miR-122 activators in hepatoma reporter cells, dose response, cell-based, Huh7 psiCHECK-miR122, Renilla luciferase, cherry-picked (AID 651956);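 further: Renilla luciferase from a miR-122 sensor reporter so lower signal means miR-122 activation; 0% = median neutral control wells and -100% = median positive control wells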
# Details: 48 h; series mostly up to 35 µM; activity change, negative = signal decrease: at the top concentration
row,Structure (SMILES),"activity change, negative = signal decrease [%]"
1,CC(=O)N1[C@H](CN(C)S(=O)(=O)c2ccccc2)[C@H](c2ccccc2)[C@@H]1CO,-17.7
2,CN1C(=O)c2cc(NC(=O)c3cccc(F)c3)ccc2OC[C@H]2O[C@H](CC(=O)NC3CCC3)CC[C@@H]21,-4.17
3,CCCCc1cc(=O)oc2cc(C)cc(OC(C)C(=O)O)c12 (stereo not drawn),21.7
